Reference: paper PMC3218832

Assays:
Assay in all cases: protein binding microarray; high values mean tight binding
Settings in all cases: dsDNA, one strand shown
RELARELA (p65 homodimer) = RELARELA (p65 homodimer) (Homo sapiens, UniProt Q04206 1-307)
p50p50 homodimer = p50p50 homodimer (Homo sapiens, UniProt P19838 7-356)
p52p52 homodimer = target: T1, p52p52 homodimer (Homo sapiens, UniProt Q00653 4-332)
T1 sequence: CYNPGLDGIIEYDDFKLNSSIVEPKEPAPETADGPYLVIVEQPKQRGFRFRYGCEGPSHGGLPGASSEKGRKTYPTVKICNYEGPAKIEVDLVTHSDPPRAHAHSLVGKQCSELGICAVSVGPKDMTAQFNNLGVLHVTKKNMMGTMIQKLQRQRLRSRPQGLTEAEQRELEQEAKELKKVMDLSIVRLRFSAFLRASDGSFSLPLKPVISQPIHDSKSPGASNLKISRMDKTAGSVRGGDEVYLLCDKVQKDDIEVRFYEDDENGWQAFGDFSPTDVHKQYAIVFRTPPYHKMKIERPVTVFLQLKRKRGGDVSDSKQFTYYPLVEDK

[1] = target: RELA (p65) subunit of heterodimer;p50 subunit (Homo sapiens;Homo sapiens, UniProt Q04206;P19838 1-307;7-356)
[2] = target: RELA (p65) subunit of heterodimer;p52 subunit (Homo sapiens;Homo sapiens, UniProt Q04206;Q00653 1-307;4-332)
RELB subunit;p50 subunit = RELB subunit;p50 subunit (Homo sapiens;Homo sapiens, UniProt Q01201;P19838 120-401;7-356)
RELB subunit;p52 subunit = target: T2, RELB subunit;p52 subunit (Homo sapiens;Homo sapiens, UniProt Q01201;Q00653 120-401;4-332)
T2 sequence 1: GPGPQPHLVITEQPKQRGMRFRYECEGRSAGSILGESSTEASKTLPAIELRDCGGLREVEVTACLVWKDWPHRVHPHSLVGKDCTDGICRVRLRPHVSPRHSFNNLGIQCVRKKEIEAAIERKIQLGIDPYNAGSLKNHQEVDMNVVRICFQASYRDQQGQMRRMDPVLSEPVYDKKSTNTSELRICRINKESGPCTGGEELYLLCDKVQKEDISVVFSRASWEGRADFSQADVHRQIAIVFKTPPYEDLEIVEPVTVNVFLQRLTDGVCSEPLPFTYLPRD
T2 sequence 2: T1 sequence

[3] = target: C-Rel subunit;p50 subunit (Homo sapiens;Homo sapiens, UniProt Q04864;P19838 1-285;7-356)
[4] = target: T3, C-Rel subunit;p52 subunit (Homo sapiens;Homo sapiens, UniProt Q04864;Q00653 1-285;4-332)
T3 sequence 1: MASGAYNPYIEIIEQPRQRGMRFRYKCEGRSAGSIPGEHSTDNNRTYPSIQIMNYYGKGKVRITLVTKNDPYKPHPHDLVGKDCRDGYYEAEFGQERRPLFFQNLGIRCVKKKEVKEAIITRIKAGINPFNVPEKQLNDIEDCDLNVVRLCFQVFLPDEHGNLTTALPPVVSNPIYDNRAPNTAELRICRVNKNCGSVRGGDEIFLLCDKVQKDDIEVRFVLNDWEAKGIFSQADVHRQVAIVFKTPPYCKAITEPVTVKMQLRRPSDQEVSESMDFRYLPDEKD
T3 sequence 2: T1 sequence

Chain of p50p50 homodimer (P19838 7-356): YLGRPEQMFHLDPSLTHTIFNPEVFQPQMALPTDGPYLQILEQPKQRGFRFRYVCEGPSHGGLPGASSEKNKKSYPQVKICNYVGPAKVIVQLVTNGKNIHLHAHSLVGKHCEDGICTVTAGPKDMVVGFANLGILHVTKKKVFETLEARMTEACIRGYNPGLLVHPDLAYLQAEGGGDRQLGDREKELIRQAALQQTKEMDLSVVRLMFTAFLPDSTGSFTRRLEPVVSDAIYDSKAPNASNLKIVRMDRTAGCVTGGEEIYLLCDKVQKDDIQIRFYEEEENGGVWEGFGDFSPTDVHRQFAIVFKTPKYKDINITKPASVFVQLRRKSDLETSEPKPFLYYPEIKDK
Chain of RELA (p65) subunit of heterodimer;p50 subunit (Q04206 1-307, chain 1 of 2): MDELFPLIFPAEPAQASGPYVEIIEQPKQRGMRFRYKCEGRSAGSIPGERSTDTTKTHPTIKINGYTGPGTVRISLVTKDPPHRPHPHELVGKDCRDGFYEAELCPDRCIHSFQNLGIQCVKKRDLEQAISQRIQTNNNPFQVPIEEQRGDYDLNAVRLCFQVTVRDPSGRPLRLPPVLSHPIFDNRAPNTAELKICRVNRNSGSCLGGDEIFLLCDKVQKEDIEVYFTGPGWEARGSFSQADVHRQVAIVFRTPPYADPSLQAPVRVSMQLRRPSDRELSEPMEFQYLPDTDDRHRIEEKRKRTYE
Chain of RELA (p65) subunit of heterodimer;p50 subunit (P19838 7-356, chain 2 of 2): as the sequence (P19838 7-356) above
Chain of RELARELA (p65 homodimer) (Q04206 1-307): as the sequence (Q04206 1-307, chain 1 of 2) above

Sequence | binding signal (RELARELA (p65 homodimer)) [z-score] | binding signal (p50p50 homodimer) [z-score] | binding signal (p52p52 homodimer) [z-score] | binding signal [1] [z-score] | binding signal [2] [z-score] | binding signal (RELB subunit;p50 subunit) [z-score] | binding signal (RELB subunit;p52 subunit) [z-score] | binding signal [3] [z-score] | binding signal [4] [z-score]
CGAAAGGCCCT | -0.835 | -0.751 | -0.447 | -0.366 | -0.217 | -0.417 | -0.6 | -0.822 | -0.62
AGAATGTTCCT | 0.037 | -1.47 | -0.491 | -0.64 | -0.735 | -0.963 | -0.948 | -1.17 | -0.63
GAGAAAACCCT | 0.625 | 0.495 | 0.559 | 0.373 | 0.499 | 0.0283 | 0.361 | 0.245 | 0.234
GGAAGCACCCT | -0.312 | 0.509 | 0.257 | 0.415 | 0.261 | -0.129 | 0.214 | 0.0298 | 0.224
GAAGAAATCCC | 1.23 | 0.872 | 0.93 | 0.96 | 0.759 | 0.876 | 0.618 | 0.892 | 0.641
CAGAGTGCCCT | -0.65 | -1.13 | -0.629 | -0.784 | -0.964 | -0.897 | -0.973 | -0.975 | -0.713
AGGGGACTCCC | 1.57 | 0.939 | 2.92 | 2.01 | 2.28 | 1.82 | 2.3 | 1.9 | 2.77
AGGTGTGCCCT | -0.542 | -1.63 | -0.541 | -0.712 | -0.661 | -0.956 | -0.903 | -0.883 | -0.535
GGGGTGATCCC | 0.248 | 0.402 | 1.59 | 0.62 | 1.16 | 0.387 | 0.685 | 0.527 | 0.91
AAGTGGCCCCC | -0.634 | 0.242 | -0.0278 | -0.101 | 0.0039 | 0.173 | 0.29 | 0.101 | 0.0509
AAAGGAGTCCC | 0.141 | 0.939 | 0.569 | 0.732 | 0.431 | 0.907 | 0.607 | 0.81 | 0.405
CGATTTCCCCT | 1.73 | 1.66 | 2.21 | 2.26 | 1.96 | 2.39 | 2.23 | 1.83 | 1.81
GAAAGTGCCCC | 0.518 | 0.277 | 0.105 | 0.655 | 0.365 | 0.443 | 0.479 | 0.607 | 0.511
CAGATGTTCCT | -0.208 | -2.01 | -0.586 | -0.746 | -0.87 | -1.02 | -0.843 | -1.15 | -0.842
CAATAGCCCCT | -0.581 | 1.17 | 0.673 | 0.506 | 0.808 | 0.574 | 0.89 | 0.189 | 0.555
AAAGGACTCCT | -0.688 | -1.11 | -0.681 | -0.94 | -0.976 | -1.07 | -0.964 | -1.03 | -0.758
AAAGGCCTCCC | -1.18 | -0.959 | -0.552 | -0.794 | -0.782 | -0.857 | -0.868 | -1.17 | -0.735
CAGGATCCCCT | -0.318 | 1.34 | 1.3 | 1.91 | 1.43 | 1.79 | 1.65 | 1.34 | 0.975
GAGTGTACCCC | 0.11 | -0.176 | -0.057 | 0.0359 | 0.0373 | 0.15 | 0.337 | 0.0895 | 0.24
AGGATTGTCCT | 0.256 | -1.5 | -0.541 | -0.736 | -0.766 | -0.86 | -0.821 | -1.01 | -0.483
GGGAAGACCCT | 0.871 | 0.365 | 1.66 | 1 | 1.17 | 0.374 | 1.01 | 0.481 | 1.03
GGGTTATCCCC | 2.08 | 0.73 | 3.22 | 1.96 | 2.63 | 1.91 | 2.13 | 1.6 | 2.55
AGGTGATTCCC | 1.45 | 0.701 | 3.04 | 1.59 | 2.15 | 1.33 | 2.11 | 1.81 | 2.88
CGAGTGACCCT | -1.21 | -1.33 | -0.545 | -0.827 | -0.906 | -0.855 | -0.722 | -1.34 | -0.744
AAGAAAGCCCT | -0.308 | -0.8 | -0.426 | -0.68 | -0.581 | -0.838 | -0.728 | -0.563 | -0.671
CGGGATGCCCC | 1.39 | 0.572 | 2.24 | 1.51 | 1.6 | 1.24 | 1.28 | 0.949 | 1.61
AAGAGAGTCCT | 0.889 | -0.892 | -0.435 | -0.32 | -0.676 | -0.818 | -0.673 | -0.59 | -0.442
CGGAGAGTCCT | 1 | -1.2 | -0.591 | -0.159 | -0.629 | -0.808 | -0.743 | -0.482 | -0.448
GAGATTTTCCT | 1.17 | -0.538 | -0.404 | -0.116 | -0.119 | -0.659 | -0.507 | 0.14 | 0.077
CAGGTTTCCCT | 0.821 | 1.16 | 1.21 | 1.39 | 1.33 | 1.28 | 1.76 | 1.26 | 0.893
